HT1080-NT tox: kills 2HG-producing HT-1080-NT fibrosarcoma cells. hit rate 1.6% among 360,000. AID 686970. HT-1080-NT fibrosarcoma viability, CellTiter-Glo ATP luminescence, 48 h. Potency, µM (titrated, usually from 46.1 µM), actives largely listed as cytotoxic;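 further: NT is the 2HG producing partner of a matched IDH1 knockdown line; nearly all actives have a fitted effect of over 55% in size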
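Read-out is CellTiter-Glo luminescence after 10 minutes at room temperature, following 48 hours' compound treatment of HT-1080-NT cells (750 cells/well, RPMI, 5% FBS, 37 degrees C).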
MCF10A rereplic: inducers of DNA re-replication in MCF 10A breast cells | MCF 10A DNA re-replication, Hoechst nuclear intensity, 48 h | Potency, µM (top dose mostly 46.1 µM), hits mostly activators | hit rate 2.9% among 350,000; further: nearly all actives have a fitted effect of over 50% in size
SW480 rereplic: DNA re-replication induction in SW480 cells; Potency, µM (highest dose often 46.1 µM), actives largely listed as activators; AID 624297; SW480 DNA re-replication, Hoechst DNA content imaging, 48 h; hit rate 1.8% among 340,000; further: nearly all actives have a fitted effect of over 55% in size
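Readout is total intensity of Hoechst-stained nuclei, excited at 405 nm and collected at 500-530 nm. Compound treatment lasted 48 hr at 37 C in 5% CO2 before staining.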
HT1080 IDH1KD tx: toxicity to HT-1080 IDH1 knockdown cells (counter line); HT-1080 IDH1 knockdown viability, ATP luminescence, 48 h; Potency, µM (highest dose often 46.1 µM), hits mostly cytotoxic; hit rate 2% among 360,000
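Luminescent ATP read-out (CellTiter-Glo, 10 min at room temperature) after 48 h compound exposure at 37 °C gave viability of IDH1-knockdown HT-1080 cells. Activity was normalised to DMSO and cell-free wells, then fitted as concentration-response curves.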
KB-3-1 cytotox: KB-3-1 parental cell cytotoxicity; KB-3-1 viability, CellTiter-Glo ATP luminescence, 72 h; Potency, µM (series often up to 46.1 µM), actives largely listed as cytotoxic; hit rate 1.4% among 400,000; further: nearly all actives have a fitted effect of over 60% in size
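Screening of KB-3-1 cells (DMEM, 10% FBS, phenol-red free) ran from lowest to highest compound concentration; after 72 h at 37 °C viability was read luminescently and curves fitted.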
KB-V1 MDR tox: kills drug-selected multidrug resistant KB-V1 cells; KB-V1 MDR cells viability, CellTiter-Glo, 72 h; Potency, µM (series often up to 46.1 µM), usual class: cytotoxic; hit rate 3.4% among 400,000; AID 1347076; further: nearly all actives have a fitted effect of over 60% in size
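Luminescent ATP read-out (CellTiter-Glo, 10 min) measures survival of drug-selected KB-V1 MDR cells after 72 h, 37 degrees C compound exposure. Medium: phenol-red-free DMEM, 10% FBS. Values from fitted concentration-response curves.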
A number is an active result; i = inactive; ? = inconclusive; nt = not tested or not shown; ! = not active in a repeat; [ ] = dose if it differs, or a comment. In the library only some 8% were active in any assay of this set; here they are far more common. The call rests on the fitted dose curve; in most records, active means well fitted curve in the direction sought with a large enough effect; inconclusive means small, poorly fitted or top-dose-only effect, or another doubt; inactive means no such curve, though single readings can be large; an effect the other way counts as inactive or inconclusive.

SMILES	HT1080-NT tox	MCF10A rereplic	SW480 rereplic	HT1080 IDH1KD tx	KB-3-1 cytotox	KB-V1 MDR tox
Clc1nc(NCc2cccs2)c2[nH]cnc2n1	nt	nt	nt	nt	i	i
Cc1c(NC(=O)COC(=O)/C=C/c2ccccc2Br)c(=O)n(-c2ccccc2)n1C	i	i	i	i	i	i
O=C(/C=C/c1ccc(Br)cc1)c1ccc(NC2=NCCCS2)cc1	?	5.17µM	4.61µM	?	20.6µM	i
Cc1ccc(S(=O)(=O)N2CCCCC2)cc1NC(=O)C1CCC1	i	i	i	i	i	23.1µM
Cn1nccc1NS(=O)(=O)c1ccc(NC(=O)C(F)(F)F)cc1	i	i	2.91µM	i	i	i
O=C(O)Cc1csc(-c2ccc(Cl)cc2)n1	nt	i	i	nt	nt	nt
O=C(CCn1cncn1)N1CCCC(N2CCN(c3ccc(F)cc3)CC2)C1 (stereo unspecified)	i	i	i	i	i	i
COCCNC(=O)c1cccc(OC2CCN(Cc3ccc(C(=O)OC)cc3)CC2)c1	i	?	i	i	?	i
Cc1n[nH]c(=S)n1/N=C/c1ccc(OCc2ccc(Cl)cc2)cc1	i	i	i	i	i	?
CCC(=O)N1CCc2cc(Br)cc(S(=O)(=O)Nc3ccccc3C(=O)OC)c21	nt	nt	nt	nt	i	i
O=C(CSc1nnc(Cn2nnc3ccccc32)o1)Nc1ccc(Cl)cc1	i	i	i	i	i	i
Cc1ccc(NC(=O)C(=O)NCCCN2CCCC2=O)cc1	i	i	i	i	i	i
COc1cccc(NC(=O)CN(C)C(=O)CSc2nc3ccccc3s2)c1	i	i	i	i	i	?
COc1ccc(-c2nc3ccc(C)cn3c2Nc2ccc3c(c2)OCO3)cc1	nt	nt	nt	nt	i	?
CC[n+]1c(C)cc2c(sc3ccccc32)c1C	5.2µM	i	i	?	2.6µM	i
COc1ccc(F)cc1-c1cc(NC(C)=O)c2ncc(-c3cc(OC)c(OC)c(OC)c3)n2c1	?	nt	nt	i	7.3µM	i
O=C(CCCCCn1c(SCc2ccncc2)nc2ccccc2c1=O)NCc1ccco1	?	?	i	11.2µM	i	?
Cc1nn(-c2ccccc2)c2c1N(CCCC(=O)NCc1ccc(Cl)cc1)C(=O)CS2	nt	nt	nt	nt	i	i
COc1ccc(C(=O)n2c(-c3ccco3)nc3ccccc32)cc1	?	8.91µM	18.4µM	5.8µM	?	?
CC1(C)C2CCC(C2)C1(C)NC(=O)CN1CCOCC1 (stereo unspecified)	i	i	i	i	i	i
COc1cc(/C=C2\SC(=O)NC2=O)ccc1Oc1ccc([N+](=O)[O-])cn1	i	?	i	i	i	i
CCC(C)c1ccc(NC(=S)NCc2ccccc2OC)cc1 (stereo unspecified)	i	18.4µM	i	i	i	?
CC1=CC(=C(C#N)c2nc3ccccc3s2)C=C(C)N1CC1CCCO1 (stereo unspecified)	i	13µM	23.1µM	i	i	i
COc1cc(OC)cc(C(=O)N/N=C2/SCC(=O)N2Cc2ccco2)c1	i	i	i	i	i	?
CCN(CC)S(=O)(=O)c1cccc(C(=O)/C=C2/N(C)c3ccccc3C2(C)C)c1	i	18.4µM	20.6µM	i	i	i
SMILES	HT1080-NT tox	MCF10A rereplic	SW480 rereplic	HT1080 IDH1KD tx	KB-3-1 cytotox	KB-V1 MDR tox
Cc1cc(NCc2ccccn2)n2nc(C)c(-c3ccc(Cl)cc3)c2n1	?	?	i	21µM	i	?
CCC(=O)Oc1ccc2ccccc2c1CNC(=O)c1ccccc1	i	?	i	i	?	15µM
Cc1nn(-c2ccccc2)c(C)c1/C=N/NC(=O)c1cc(-c2cccs2)[nH]n1	?	i	0.65µM	?	0.52µM	?
CN1CCN(/N=C/c2c3ccccc3c(Cl)c3ccccc23)CC1	23µM	?	?	21µM	i	?
CN1CCN(CC(O)(c2ccc(Cl)cc2)c2ccc(Cl)cc2)CC1	18.4µM	i	i	20.6µM	i	i
CC(=O)Nc1ccccc1OCCOc1ccc(Br)cc1	i	i	?	i	?	18µM
CN(CC(=O)Nc1ccc(F)cc1)c1ccc(S(=O)(=O)N2CCCCC2)cc1[N+](=O)[O-]	i	i	nt	i	i	13µM
S=C(NCCN1CCCCC1)Nc1ccccc1	i	i	i	i	i	i
Cc1[nH]c(C(=O)N/N=C/c2ccc(C(=O)O)cc2)c(C)c1C(=O)N/N=C/c1ccc(C(=O)O)cc1	i	i	i	i	i	i
O=c1[nH]c(NCCO)c(N=Cc2ccccc2)c(=O)[nH]1	?	?	2.3µM	i	i	i
COC(=O)N/N=C/c1c(C)c(C(=O)c2ccc(F)cc2)n2ccccc12	i	?	i	?	i	23µM
COc1ccc(N/C=C/C(=O)c2sc(-c3ccccc3)nc2C)cc1	?	?	?	?	?	18µM
OC(COc1ccc(CNCCc2ccc(C(F)(F)F)cc2)cc1)CN1CCCCC1 (stereo unspecified)	23µM	?	?	23µM	?	?
CCC(=O)Nc1nc2ccc3sc(C)nc3c2s1	i	i	i	?	?	?
O=C(c1cccn2c(=O)c3cc(Br)ccc3nc12)N1CCN(c2ccccn2)CC1	i	i	i	i	i	i
Cc1cccc(C)c1NC(=O)CCCSc1nnc(-c2ccc(F)cc2)n1-c1ccccc1	i	?	i	i	16µM	2.3µM
COC(=O)C(C)Sc1nnc(SC(C)C(=O)OC)s1 (stereo unspecified)	i	i	i[9.22 µM]	i	i	i
CC1(C)Cc2c(C#N)c(OCC(=O)c3ccc(Cl)cc3)nc(-c3ccco3)c2CO1	i	i	i	i	i	i
Cc1cccc(-c2nn(-c3ccccc3)cc2CNCCO)c1	nt	nt	nt	nt	i	i
CCCC(C)C(=O)Nc1nc(C)c(-c2csc(Nc3ccccc3OC)n2)s1 (stereo unspecified)	i	20.6µM	i	i	i	i
CCOc1ccc(-c2cn3ccccc3n2)cc1[N+](=O)[O-]	15µM	21µM	?	16µM	i	?
COc1ccc(OC)c(Nc2nc(NCCCN(C)C)nc(N)c2[N+](=O)[O-])c1	i	?	?	16.4µM	i	i
CCOC(=O)CN1C(=O)S/C(=C\c2ccc3c(c2)OCO3)C1=O	i	i	i	i	i	i
COc1ccc(CNC(=O)c2cc3c(=O)n4ccccc4nc3n(Cc3cccnc3)c2=N)cc1	i	?	i	i	i	i
Cc1ccccc1OCC(=O)N1N=C(c2cccnc2)CC1(O)C(F)(F)F (stereo unspecified)	i	i	i	i	i	21µM

High-throughput results deposited in PubChem by National Center for Advancing Translational Sciences (NCATS).
